Reference: PubChem BioAssay (NCI)
Compounds without any hit were thinned out: in the full panel of roughly 83,000, 20% have a hit.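 Plates (96-well) were seeded with cells, treated with compound at one concentration, and incubated for 48 hours before percent growth was determined.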 Unmarked numbers belong to inactive results. Active and inactive are the calls of the source. How the source made its calls: active means growth percent below 10; inactive means the rest.

Experiments:
Assay in all cases: NCI-60 one-dose screen, 48 h (100 = growth as untreated, 0 = no growth, -100 = all killed)
Conditions in all cases: 10 µM unless noted
SR leukemia = system: SR leukemia
RPMI-8226 leukemia = system: RPMI-8226 leukemia
OVCAR-8 ovarian = system: OVCAR-8 ovarian
OVCAR-5 ovarian = system: OVCAR-5 ovarian
OVCAR-4 ovarian = system: OVCAR-4 ovarian
SK-OV-3 ovarian = system: SK-OV-3 ovarian
IGROV1 ovarian = system: IGROV1 ovarian
HS 578T breast = system: HS 578T breast
NCI/ADR-RES ovarian = system: NCI/ADR-RES ovarian
T-47D breast = system: T-47D breast
BT-549 breast = system: BT-549 breast
MDA-MB-435 melanoma = system: MDA-MB-435 melanoma
SW-620 colon = system: SW-620 colon
MCF7 breast = system: MCF7 breast
HCT-116 colon = system: HCT-116 colon
HCC-2998 colon = system: HCC-2998 colon
KM12 colon = system: KM12 colon
OVCAR-3 ovarian = system: OVCAR-3 ovarian

SMILES	growth (SR leukemia)	growth (RPMI-8226 leukemia)	growth (OVCAR-8 ovarian)	growth (OVCAR-5 ovarian)	growth (OVCAR-4 ovarian) [%]	growth (SK-OV-3 ovarian) [%]	growth (IGROV1 ovarian)	growth (HS 578T breast)	growth (NCI/ADR-RES ovarian)	growth (T-47D breast)	growth (BT-549 breast)	growth (MDA-MB-435 melanoma)	growth (SW-620 colon)	growth (MCF7 breast)	growth (HCT-116 colon)	growth (HCC-2998 colon)	growth (KM12 colon)	growth (OVCAR-3 ovarian)
CC(O)c1cc2ccccc2c(=O)o1 (stereo unspecified)	96.2%	96.8%	102%	103%	100	99.8	107%	103%	101%	104%	105%	96.3%	98.9%	91.5%	108%	99.9%	106%	–
CCc1cccc2c3c(sc12)C(c1ccc(OC)cc1)C(C#N)=C(/N=C/c1ccc(Cl)cc1)O3 (stereo unspecified)	1.27% (active)	10.9%	21.8%	45.7%	73.9	40.4	42.6%	-7.21% (active)	0.0091% (active)	12.9%	29.8%	-47.2% (active)	39.4%	19.3%	13%	20%	22.7%	–
Cc1cc(C)c2sc(=O)n(Cc3nnc(SCCC(=O)O)o3)c2n1	79.2%	99.8%	104%	99.4%	108	105	102%	103%	102%	89.5%	123%	–	103%	97%	103%	104%	–	–
C#CC(=O)N(c1ccc(OC)cc1OC)C(C(=O)NCC(=O)OCC)c1cccs1 (stereo unspecified)	-25% (active)	-55.3% (active)	46.6%	2.13% (active)	116	–	-58.1% (active)	20.9%	87.5%	38.1%	70.3%	95.5%	2.04% (active)	49.1%	41.9%	110%	28.5%	-58.9% (active)
Nc1nc(-c2cccc([N+](=O)[O-])c2)c(N=Nc2ccc([N+](=O)[O-])cc2Cl)s1	5.91% (active)	-6.23% (active)	7.59% (active)	21%	16.3	–	30.6%	-4.26% (active)	6.4% (active)	4.47% (active)	-24.9% (active)	6.11% (active)	13%	2.17% (active)	0.397% (active)	12.9%	2.86% (active)	–
NC(N)=Nc1ccc(Oc2cccc(NC(N)=Nc3ccc(I)cc3F)c2)cc1	48.1%	62.3%	90.5%	65.5%	81.3	–	32.9%	61.1%	100%	75.3%	87.6%	85%	89.5%	63.3%	90.5%	102%	–	75.7%
Cc1nc(-c2ccccc2O)ccc1C(=O)N=Nc1c(O)[nH]c2ccc(Br)cc12	101%	87.9%	97.9%	101%	102	–	89.7%	91.6%	99.6%	88.9%	–	102%	95.9%	91%	99.1%	123%	98.3%	103%
NS(=O)(=O)c1ccc(Nc2nc(N/N=C/CCc3ccccc3)nc(Nc3ccccc3)n2)cc1	91.5%	101%	104%	103%	104	–	106%	96.8%	113%	102%	99.4%	101%	104%	96.3%	103%	113%	109%	117%
N#Cc1cnc2ccc(-c3cnc(N)nc3)cc2c1N1CCc2cc(F)c(Cl)cc21	8.58% (active)	-16.9% (active)	12%	19.8%	12.3	–	-44.6% (active)	-22.5% (active)	6.22% (active)	9.38% (active)	3.1% (active)	-1.22% (active)	9.24% (active)	5.81% (active)	2.24% (active)	-3.03% (active)	7.85% (active)	8.88% (active)
CCC(NC(c1cc2cccc3ccc4cccc1c4c32)c1nnnn1C(C)(C)C)C1CCCCC1 (stereo unspecified)	40.9%	28.1%	73.2%	84.6%	46.5	70.8	65.2%	84.5%	74.4%	74.6%	–	60%	61.5%	48.2%	40.6%	90.3%	67.8%	–
COc1cc2oc(-c3cccc(N)c3)cc(=O)c2c(OC)c1OC	87.2%	97.8%	98.7%	101%	99.7	125	107%	–	106%	97.8%	116%	103%	112%	96.3%	111%	110%	103%	–
N=c1c2cc(-c3ccccc3)oc2ncn1/N=C/c1ccc(Br)cc1	30.1%	92.4%	80.7%	49.3%	19.7	–	42.8%	79.1%	22.3%	79.6%	101%	61.6%	31%	65.6%	50.7%	100%	23.9%	-7.71% (active)
COc1cc(/C=C2\C(=O)Nc3cc(Cl)ccc32)ccc1OCc1ccc(F)cc1	97.5%	113%	98.7%	98.6%	83.2	–	72.7%	91.7%	101%	94.1%	95.7%	103%	98.2%	57.1%	92.9%	96.8%	102%	102%
Fc1ccc(-c2cc3nc(C(Cl)Cl)nc(-c4ccco4)n3n2)cc1	64.8%	-31.5% (active)	10.4%	-13.7% (active)	17.7	–	74.3%	-6.45% (active)	-18.9% (active)	7.31% (active)	82.4%	-1.86% (active)	3.29% (active)	-8.71% (active)	-36.8% (active)	-69.1% (active)	-24.5% (active)	-46.9% (active)
O=C(CN1CCN(c2cc(=O)n(-c3ccccc3)c3ccccc23)CC1)Nc1cccc(C(F)(F)F)c1	67.3%	47%	70.6%	91.8%	19.9	–	60.7%	76.3%	64.7%	19.7%	66.6%	61.4%	75%	29.1%	42.6%	84.8%	65.1%	69.8%
COc1cccc(N2CCN(c3ncnc4c3[nH]c3ccc(F)cc34)C[C@H]2C)c1	46.4%	19.2%	22%	91.4%	28	–	59.5%	72.9%	17%	14.6%	-3.9% (active)	19.4%	95.9%	37.2%	41.9%	96.8%	54.5%	69.4%
COc1ccc(S(=O)(=O)NCCCNc2nccc(-c3[nH]c(-c4ccccc4)nc3-c3ccc(Cl)c(O)c3)n2)cc1	61.9%	49.8%	67%	104%	101	–	93.6%	112%	103%	54.4%	–	36.9%	107%	73.2%	57.8%	112%	77.6%	71.8%
